About 1,000 (1.4%) of roughly 69,000 compounds showed an effect of 50% or more. Only a selection was taken, and strong results are over-represented in it overall.
System: Leishmania donovani
Experiment: Leishmania intramacrophage assay
Type: functional, organism-based
Set-up: scale not given: in the data most compounds retested in dose-response had high values

C/N=C1\c2cc3cc(OC)ccc3n2CCN1Cc1ccccc1.O=C(O)C(F)(F)F
Percent Effect (30.3 µM, […]): 57.81%

Cc1sc2c(C3CCCNC3)nc(Nc3cccc(F)c3)n2c1C.Cl (stereo not given)
Percent Effect (30.3 µM, […]): 8.436%

Cc1ccccc1CC1(CO)CCCN(c2ncccc2C#N)C1 (stereo not given)
Percent Effect (30 µM, 30.03 µM): 15.87%

Cc1cc(N2CCC(O)CC2)nc(C)n1
Percent Effect (30.3 µM, […]): 1.581%

Cc1cc(C(=O)N2C[C@@H](C(=O)O)[C@H](c3ccccc3C)C2)c(C)o1
Percent Effect (30 µM, 30.03 µM): -7.821%

Cc1nnc([C@@]23CCO[C@@H]2CCN(S(C)(=O)=O)C3)o1
Percent Effect (30.3 µM, […]): -7.004%

CCc1c(C(=O)N2CCN(C)[C@@H]3CS(=O)(=O)C[C@@H]32)[nH]c2ccccc12
Percent Effect (30.3 µM, […]): -15.51%

CCOCCNc1nc(-c2ccncc2)nc2c1CCNCC2
Percent Effect (30.3 µM, […]): -3.835%

O=C1CCOC[C@]2(CN(Cc3ccccc3)C[C@H]2c2ccccc2)N1
Percent Effect (30.3 µM, […]): -10.32%

CCc1nc(C2CCCN2Cc2nc(CCOC)no2)no1 (stereo not given)
Percent Effect (30 µM, 30.03 µM): 14.38%

Cc1ccc(-n2cnc(Cl)c2CO)cc1
Percent Effect (30.3 µM, […]): 12.87%

COc1cccc(Nc2nc(C3CCCNC3)c3sc(C)c(C)n23)c1.Cl (stereo not given)
Percent Effect (30.3 µM, […]): 20.11%

Cc1ccc(S(=O)(=O)N2CCN(CCC(N)=O)CC2)s1
Percent Effect (30.3 µM, […]): 13.04%

Cc1ccc(CNC2(Cc3cc(CC(C)C)on3)COC2)o1
Percent Effect (30.3 µM, […]): -12.32%

CCOc1ccccc1NC(=O)CN(C)Cc1ccccc1Cl
Percent Effect (30.3 µM, […]): 52.93%

Cc1nccn1Cc1nnc(C2CCN(c3ccncc3F)CC2)n1C
Percent Effect (30.3 µM, […]): 4.988%

Cn1cc(-c2cc(-c3cnn(C)c3)n(CC(=O)NC3CC3)n2)cn1
Percent Effect (30.3 µM, […]): -1.984%

COCCn1cc(C(=O)N2CCCC2c2ccncc2)c2ccccc21 (stereo not given)
Percent Effect (30.3 µM, […]): -8.376%

Cc1ncnc(NCC(C)N(C)c2ccccc2)c1C (stereo not given)
Percent Effect (30.3 µM, […]): 57.28%

FC(F)(F)COc1cccc(-c2nc3c([nH]2)CCNC3)c1
Percent Effect (30.3 µM, […]): 27.16%

NCC(CO)Cc1ccc(C(F)(F)F)cc1 (stereo not given)
Percent Effect (30.3 µM, […]): 17.17%

COc1ccc(C)cc1Nc1nc2c(C)nn(C)c2c(=O)n1C
Percent Effect (30.3 µM, […]): 54.75%

CCN1CCCC(O)(CNCc2ccncc2)C1 (stereo not given)
Percent Effect (30.3 µM, […]): -12.57%

COC(=O)CCc1c(C)nn(-c2nc(C)cc(=O)[nH]2)c1C
Percent Effect (30 µM, 30.03 µM): -18.05%

CCCc1nnnn1Cc1cn2c(C)cccc2n1
Percent Effect (30.3 µM, […]): 19.02%

O=c1[nH]ncc(NCCOc2ccc3c(c2)OCO3)c1Cl
Percent Effect (30.3 µM, […]): 33.23%

CCCc1cc(C(=O)N2CCOC(c3nc(-c4cccs4)no3)C2)no1 (stereo not given)
Percent Effect (30 µM, 30.03 µM): 23.21%

O=C(O)C(F)(F)F.O=C(O)C(F)(F)F.O=C(O)CN1CCCC2(CCN2Cc2cccc(F)c2)C1 (stereo not given)
Percent Effect (30.3 µM, […]): -0.8696%

COc1ccc(C2CCCN2C(=O)c2ccc(=O)n(C)c2)cc1OC (stereo not given)
Percent Effect (30.3 µM, […]): -9.758%

CC(=O)Nc1ccc(C(=O)N(C)Cc2ccc(F)cc2F)s1
Percent Effect (30.3 µM, […]): 41.29%

Cc1nc(N)cc(N2CCCC(COc3cccc(F)c3)C2)n1 (stereo not given)
Percent Effect (30.3 µM, […]): 87.26%

COc1ccc2c(c1)OCC(Cc1ccc(C)nc1N)C2 (stereo not given)
Percent Effect (30.3 µM, […]): -0.8362%

CC(NC(=O)c1ccnn1C)c1ccc(OCC2CC2)c(F)c1 (stereo not given)
Percent Effect (30.3 µM, […]): 27.82%

Cc1nc(NCCSc2ccccn2)c2c(C)noc2n1
Percent Effect (30.3 µM, […]): 23.02%

Cc1noc(C)c1CN1C(=O)[C@H]2CC[C@@H]1CN(Cc1ccc(Cl)cc1)C2
Percent Effect (30.3 µM, […]): 25.74%

CS(=O)(=O)N1CCC2(CC1)CC(NCc1ccco1)c1ccccc12.O=C(O)C(F)(F)F (stereo not given)
Percent Effect (30.3 µM, […]): 16.74%

CCC(=O)c1ccc(Br)cc1NN1c2cc(Br)ccc2C(=O)C1(C)OC (stereo not given)
Percent Effect (30.3 µM, […]): 24.9%

O=C(Cn1ccc2ccc(Br)cc21)NC[C@@H]1CCCN2CCCC[C@H]12
Percent Effect (30 µM, 30.03 µM): -30.69%

CCn1cc(-c2cc(-c3ccn(C)c3)nc(N)c2C#N)cc1C#N
Percent Effect (30.3 µM, […]): 62.07%

CC[C@@H]1N(Cc2ccoc2)CCC[C@]12CCC(=O)N2CCOC.O=C(O)C(F)(F)F
Percent Effect (30.3 µM, […]): -8.415%

CCc1cc(N2CCC(NCCc3ccccc3F)CC2)nc(C)n1
Percent Effect (30.3 µM, […]): 63.92%

CC(=O)c1ccc(C(=O)N2CCCCC2c2nc[nH]n2)cc1 (stereo not given)
Percent Effect (30.3 µM, […]): 66.49%

CN(C(=O)c1ccc(OCC(F)F)nc1)c1ccc2c(c1)CCO2
Percent Effect (30.3 µM, […]): 3.527%

NCCc1n[nH]c(=O)n1-c1cccc(Cl)c1Cl
Percent Effect (30.3 µM, […]): 4.495%

c1ccc(OCCNC2CCN(c3ncccn3)CC2)cc1
Percent Effect (30.3 µM, […]): 4.504%

CN(C)CCn1ccnc1C1CCCN(c2ncc(Cl)cc2F)C1 (stereo not given)
Percent Effect (30.3 µM, […]): 16%

Cc1noc(C)c1CN1CCOCC12CCN(c1ncccn1)CC2.O=C(O)C(F)(F)F
Percent Effect (30.3 µM, […]): 49.21%

Cc1csc2c(N3CCC(NCCc4ccnn4C)CC3)ncnc12
Percent Effect (30.3 µM, […]): 17.37%

Cc1nn(C)c(N2CCOCC2)c1CNC1CCS(=O)(=O)C1 (stereo not given)
Percent Effect (30.3 µM, […]): 15.34%

NC(=O)C1CCN(S(=O)(=O)c2cnn(-c3ccccc3)c2)CC1
Percent Effect (30.3 µM, […]): 68.11%

Source: ChEMBL document CHEMBL3988442, “University of Dundee, Small-Polar-MMV Screening Library” (2021)
